In PubChem BioAssay:
Active and inactive are the calls of the source.

Legend:
[1] = E. coli DRC41 culture turbidity changes, primary screen, E. coli filamentation inducer project, strain DRC41, OD650, 48 h (AID 1152);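 also: E. coli MC1000 strain DRC41 lacking acrAB efflux pump and sulA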; details: E. coli DRC41 (acrAB sulA), higher = more signal, called active from +8 up or from −8 down
[2] = small-molecule binders of probe aLefty1, primary screen, biochemical, small-molecule microarray, 635/667 nm fluorescence (AID 1153); details: higher = more signal;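 also: score merges spot fluorescence with signal-to-noise ratio from the scanned slide images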
[3] = PSAC antagonists in infected red cells, primary screen, cell-based, P. falciparum Indochina, OD700, 1 h (AID 1154); details: P. falciparum Indochina infected RBC osmotic lysis, higher = more signal, called active from +8 up or from −8 down
[4] = PSAC antagonists in infected red cells, primary screen, cell-based, P. falciparum Indochina, OD700, 2 h (AID 1155);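 also: lysis reports solute entry through the parasite surface anion channel PSAC; channel blockers reduce lysis of infected cells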; details: P. falciparum Indochina infected erythrocytes, osmotic lysis OD700; higher = more signal, called active from +8 up or from −8 down
[5] = osmotic lysis modulators in infected erythrocytes, primary screen, PSAC antagonist project, cell-based, P. falciparum Indochina, OD700, 3 h (AID 1156); details: higher = more signal, called active from +8 up or from −8 down
[6] = PSAC antagonists in infected red cells, primary screen, cell-based, P. falciparum Indochina, OD700, 18 h (AID 1157); details: P. falciparum Indochina infected erythrocytes, osmotic lysis OD700, 18 h; higher = more signal, called active from +8 up or from −8 down
[7] = modulators of S6 phosphorylation in cells, primary screen, cell-based, A549, cytoblot, luminescence, serum-stimulated (AID 1158); details: A549 phospho-S6 cytoblot, 5 h, higher = more signal;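 also: serum-stimulated A549 lung adenocarcinoma cells; signal is phosphorylated S6 detected by cytoblot immunostaining with HRP secondary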
[8] = target: NADPH oxidase 2 (Homo sapiens) (UniProt P04839); assay: NOX2-dependent H2O2 signal modulators, primary screen, NOX inhibitor project, cell-based, HEK293-NOX2, PMA-stimulated, Amplex Red fluorescence (AID 1159); details: 45 min, higher = more signal, called active from +8 up or from −8 down; also: test concentration not given here
NADPH oxidase 2 (Homo sapiens), sequence (P04839 whole entry, looked up): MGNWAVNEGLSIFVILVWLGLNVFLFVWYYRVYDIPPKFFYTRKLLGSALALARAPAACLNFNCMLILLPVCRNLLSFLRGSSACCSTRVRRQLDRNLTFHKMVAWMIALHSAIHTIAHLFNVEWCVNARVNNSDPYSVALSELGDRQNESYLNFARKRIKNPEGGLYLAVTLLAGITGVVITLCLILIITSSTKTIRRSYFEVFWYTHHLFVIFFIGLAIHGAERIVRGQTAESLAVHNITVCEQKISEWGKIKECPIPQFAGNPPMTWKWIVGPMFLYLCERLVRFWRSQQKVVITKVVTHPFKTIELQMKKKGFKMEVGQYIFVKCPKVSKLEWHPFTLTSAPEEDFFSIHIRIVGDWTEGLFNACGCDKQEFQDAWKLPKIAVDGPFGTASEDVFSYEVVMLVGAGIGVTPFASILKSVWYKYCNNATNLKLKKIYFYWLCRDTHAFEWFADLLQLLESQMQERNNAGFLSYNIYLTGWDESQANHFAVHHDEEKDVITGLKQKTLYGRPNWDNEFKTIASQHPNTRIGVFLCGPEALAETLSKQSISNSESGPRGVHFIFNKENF

[9] = target: NADPH oxidase 4 (Homo sapiens) (UniProt Q9NPH5); assay: NOX4-dependent H2O2 signal modulators, primary screen, NOX inhibitor project, cell-based, HEK293-NOX4, tetracycline-induced, Amplex Red fluorescence (AID 1160); details: 45 min, higher = more signal, called active from +8 up or from −8 down
NADPH oxidase 4 (Homo sapiens), sequence (Q9NPH5 whole entry, looked up): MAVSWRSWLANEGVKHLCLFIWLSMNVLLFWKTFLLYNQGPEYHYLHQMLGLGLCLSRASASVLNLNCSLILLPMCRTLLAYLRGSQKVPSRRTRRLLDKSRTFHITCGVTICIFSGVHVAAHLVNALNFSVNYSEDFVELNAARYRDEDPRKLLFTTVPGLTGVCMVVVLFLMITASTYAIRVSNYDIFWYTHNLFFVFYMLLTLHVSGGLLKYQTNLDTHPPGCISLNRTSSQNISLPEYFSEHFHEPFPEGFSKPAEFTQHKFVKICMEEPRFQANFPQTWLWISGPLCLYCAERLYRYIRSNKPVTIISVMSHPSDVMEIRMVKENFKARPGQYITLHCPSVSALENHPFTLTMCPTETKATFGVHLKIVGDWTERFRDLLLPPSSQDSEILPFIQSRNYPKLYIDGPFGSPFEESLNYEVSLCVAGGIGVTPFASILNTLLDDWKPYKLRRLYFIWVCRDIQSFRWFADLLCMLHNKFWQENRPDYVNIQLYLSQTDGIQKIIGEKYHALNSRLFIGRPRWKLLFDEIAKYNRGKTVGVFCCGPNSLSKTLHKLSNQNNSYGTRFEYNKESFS

[10] = target: NADPH oxidase 5 (Homo sapiens) (UniProt Q96PH1); assay: NOX5-dependent H2O2 signal modulators, primary screen, NOX inhibitor project, cell-based, HEK293-NOX5, Amplex Red fluorescence (AID 1161); details: HEK293-NOX5, ionomycin, 45 min, higher = more signal
NADPH oxidase 5 (Homo sapiens), sequence (Q96PH1 whole entry, looked up): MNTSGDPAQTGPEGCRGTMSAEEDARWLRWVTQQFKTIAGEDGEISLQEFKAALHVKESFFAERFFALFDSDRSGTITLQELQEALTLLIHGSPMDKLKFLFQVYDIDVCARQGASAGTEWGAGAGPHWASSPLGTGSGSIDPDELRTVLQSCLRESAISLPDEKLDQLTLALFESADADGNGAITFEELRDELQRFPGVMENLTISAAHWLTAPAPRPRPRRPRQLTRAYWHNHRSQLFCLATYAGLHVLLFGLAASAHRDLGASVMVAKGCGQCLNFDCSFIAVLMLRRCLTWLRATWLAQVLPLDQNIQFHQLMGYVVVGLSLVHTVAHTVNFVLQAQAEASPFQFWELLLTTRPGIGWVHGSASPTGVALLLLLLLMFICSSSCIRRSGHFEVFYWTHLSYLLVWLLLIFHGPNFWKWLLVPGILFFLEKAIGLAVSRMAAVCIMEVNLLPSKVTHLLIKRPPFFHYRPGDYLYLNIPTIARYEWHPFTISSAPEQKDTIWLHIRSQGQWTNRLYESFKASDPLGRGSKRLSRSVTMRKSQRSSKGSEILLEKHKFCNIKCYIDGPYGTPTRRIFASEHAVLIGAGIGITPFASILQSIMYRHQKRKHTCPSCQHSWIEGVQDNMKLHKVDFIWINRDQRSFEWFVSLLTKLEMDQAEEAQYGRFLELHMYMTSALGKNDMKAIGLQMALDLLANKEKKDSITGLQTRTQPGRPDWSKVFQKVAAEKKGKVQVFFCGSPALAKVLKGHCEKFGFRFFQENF

[11] = A549 cell viability effects, profiling panel, calcein-AM fluorescence, 48 h, basal (AID 1162); details: higher = more signal; also: test concentration not given here
[12] = adipocyte viability effects, profiling panel, cell-based, 3T3-L1 adipocytes, calcein-AM fluorescence, 48 h, basal (AID 1163); details: 3T3-L1 adipocytes viability, higher = more signal; also: test concentration not given here
[13] = HepG2 cell viability effects, profiling panel, calcein-AM fluorescence, 48 h, basal (AID 1164); details: higher = more signal; also: test concentration not given here
[14] = MM1S cell viability effects, profiling panel, calcein-AM fluorescence, 48 h, basal (AID 1165); details: higher = more signal;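 also: viability of MM1S multiple myeloma cells under basal unstimulated conditions; test concentration not given here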
[15] = basal RPMI8226 viability, no added stimulus, profiling panel, cell-based, calcein-AM fluorescence, 48 h, PK04 Diversity Set (AID 1166); details: RPMI8226 myeloma viability, higher = more signal;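 also: cells grown under basal conditions without added stimulus; test concentration not given here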
[16] = basal HepG2 mitochondrial membrane potential changes, profiling panel, cell-based, JC-1 fluorescence, 24 h, 100 nL compound (AID 1167); details: higher = more signal; also: test concentration not given here
[17] = basal 3T3-L1 adipocyte mitochondrial potential changes, profiling panel, cell-based, JC-1 fluorescence, 3T3-L1 adipocytes, 24 h, 100 nL compound (AID 1168); details: JC-1 mitochondrial fluorescence, higher = more signal, called active from +8 up or from −8 down; also: test concentration not given here
[18] = basal RPMI8226 mitochondrial membrane potential changes, profiling panel, cell-based, JC-1 fluorescence, 24 h, 100 nL compound (AID 1169); details: RPMI8226 myeloma, JC-1 mitochondrial potential fluorescence, higher = more signal; also: test concentration not given here
[19] = basal MM1S mitochondrial membrane potential changes, profiling panel, cell-based, JC-1 fluorescence, 24 h, 100 nL compound (AID 1170); details: higher = more signal; also: test concentration not given here
[20] = A549 lung cancer cell viability effects, profiling panel, resazurin fluorescence, 24 h, PK04 Diversity Set (AID 1171); details: higher = more signal, called active from +8 up or from −8 down; also: test concentration not given here

Row | Compound | z-score [1] | composite z-score [2] | z-score [3] | z-score [4] | z-score [5] | z-score [6] | z-score [7] | z-score [8] | z-score [9] | z-score [10] | z-score [11] | z-score [12] | z-score [13] | z-score [14] | z-score [15] | z-score [16] | z-score [17] | z-score [18] | z-score [19] | z-score [20]
1 | COCCOC(=O)N1C(=O)[C@@]2(c3cc(C#CCNC(N)=O)ccc31)[C@H](C(=O)Nc1nc3ccccc3s1)[C@H]1C(=O)O[C@H](c3ccccc3)[C@H](c3ccccc3)N1[C@@H]2c1ccc(O)cc1 | -0.614 (inactive) | 0.317 | 1.1 (inactive) | 0.476 (inactive) | -0.385 (inactive) | 1.05 (inactive) | 0.637 | 0.95 (inactive) | -1.12 (inactive) | 0.142 | -0.277 | -0.133 | -0.287 | -1.19 | 0.258 | -3.96 | -2.98 (inactive) | -0.776 | -1.14 | 0.14 (inactive)
2 | COCCOC(=O)N1C(=O)[C@@]2(c3ccccc31)[C@H](C(=O)Nc1nc3ccccc3s1)[C@H]1C(=O)O[C@H](c3ccccc3)[C@H](c3ccccc3)N1[C@@H]2c1ccccc1OCCO | 0.253 (inactive) | 0.941 | 4.98 (inactive) | 2.57 (inactive) | 0.0618 (inactive) | 1.95 (inactive) | -0.0149 | 1.91 (inactive) | -0.601 (inactive) | 1.17 | -0.905 | 0.679 | -0.899 | -0.975 | -1.48 | -2.27 | 2.21 (inactive) | -0.796 | -0.61 | 0.101 (inactive)
3 | C=CCOC(=O)[C@H]1[C@@H]2C(=O)O[C@@H](c3ccccc3)[C@@H](c3ccccc3)N2[C@@H](c2ccc(OCCOC(=O)[C@H]3C[C@H]4C(=O)NCC(=O)N4[C@H]3c3cccc(OCCO)c3)cc2)[C@]12C(=O)Nc1ccc(I)cc12 | 0.0133 (inactive) | 1.31 | 5.17 (inactive) | 2.48 (inactive) | 0.939 (inactive) | 1.58 (inactive) | 0.58 | 1.71 (inactive) | 0.956 (inactive) | 1.4 | 0.0164 | 0.656 | 0.902 | -0.223 | 0.491 | -0.777 | -0.00167 (inactive) | -0.554 | -1.28 | 0.592 (inactive)
4 | COc1ccc([Si](C)(C)[C@H]2[C@H](CC(=O)N(CCO)Cc3ccccc3)O[C@@]3(C(=O)N(Cc4ccc(N5C(=O)c6cccc7cccc5c67)cc4)c4ccccc43)[C@@H]2C)cc1 | -0.263 (inactive) | 0.542 | 15.2 (active) | 3.52 (inactive) | 1.24 (inactive) | 1.48 (inactive) | 0.294 | 1.52 (inactive) | 0.695 (inactive) | 2.88 | -1.12 | 1.59 | -0.899 | -0.998 | -3.8 | 0.488 | -0.381 (inactive) | -1.05 | -0.091 | -2.22 (inactive)
5 | CCCCCCCCCCC(O)C1C=CC2C(=O)N(C)C(=O)C2N1Nc1ccccc1 (stereo not given) | -2.27 (inactive) | -0.206 | 8.71 (active) | 3.03 (inactive) | 0.156 (inactive) | 2.84 (inactive) | -1.28 | -0.433 (inactive) | -4.22 (inactive) | -1.7 | -2.46 | -1.27 | -1.38 | -3.85 | -4.07 | -1.18 | -0.92 (inactive) | -0.744 | 0.0317 | -0.545 (inactive)
6 | O=C1NC(=O)C2C1C=CC(C(O)C(c1ccccc1)c1ccccc1)N2Nc1ccccn1 (stereo not given) | -0.332 (inactive) | 0.228 | 0.186 (inactive) | 0.829 (inactive) | 0.156 (inactive) | 0.853 (inactive) | -0.681 | 0.738 (inactive) | -2.13 (inactive) | -1.47 | 0.795 | -0.46 | 0.605 | 0.332 | 0.077 | 0.176 | -0.219 (inactive) | 0.432 | 0.525 | -0.0343 (inactive)
7 | COCCOC(=O)N1C(=O)[C@@]2(c3cc(C#CCCO)ccc31)[C@H](C(=O)N1CCN(c3ncccn3)CC1)[C@H]1C(=O)O[C@H](c3ccccc3)[C@H](c3ccccc3)N1[C@@H]2c1ccc(OCCO)cc1 | -0.862 (inactive) | 0.197 | 11.4 (active) | 3.12 (inactive) | 0.72 (inactive) | 1.39 (inactive) | -0.633 | 1.45 (inactive) | 0.709 (inactive) | 1.21 | 0.451 | 0.474 | -0.442 | -1.07 | 0.863 | -1.02 | 0.0633 (inactive) | -0.185 | -1.02 | 0.427 (inactive)
8 | COCCCNC(=O)[C@@]1(Cc2ccccc2I)c2ccccc2C(=O)N(Cc2ccccc2C(F)(F)F)[C@H]1c1ccc(CO)cc1 | -0.506 (inactive) | -0.142 | 3.42 (inactive) | 1.31 (inactive) | 2.09 (inactive) | 0.866 (inactive) | -0.55 | 0.227 (inactive) | -1.01 (inactive) | -1.42 | -0.369 | -0.884 | -0.305 | -1.14 | -1.61 | 0.405 | -1.19 (inactive) | -0.578 | -0.553 | 1.77 (inactive)
9 | CC(C)Cc1ccc(CN2CC[C@@H](NC(=O)c3ccccc3)C2)cc1 | -0.55 (inactive) | -0.147 | 1.57 (inactive) | 1.11 (inactive) | 1.23 (inactive) | 0.33 (inactive) | 0.0681 | -0.29 (inactive) | -0.413 (inactive) | -2.41 | 0.0665 | -0.418 | -0.179 | -3.15 | -2.77 | -0.251 | 0.343 (inactive) | -0.442 | -1.38 | 0.247 (inactive)
